Most compounds without a hit are left out; they make up all but 3.2% or so of the library.
PGC1a acetyl inh: lowers PGC1a acetylation signal in U2OS cells | AlphaScreen anti-acetyl-lysine; with virally co-expressed GCN5 acetyltransferase | inhibition, % at 15.6 µM | hit rate 0.17% among 350,000;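 active = every replicate shows inhibition of at least 40%; inconclusive = mean inhibition at least 40% but some replicate below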
ERAP1 inh: blocks human ERAP1 aminopeptidase activity; Q9NZ08; recombinant ERAP1, Leu-AMC fluorescence, 60 min; inhibition, % at 10.7 µM; hit rate 0.15% among 340,000;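 active = mean replicate inhibition of at least 30%, or all replicates individually reaching that 30% level; inactive = mean below 30% and not every replicate reaching it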
DENV2 CPE rescue: DENV2-induced cell death inhibition; DENV2-infected cells, cytopathic effect rescue, plate reader; CPE inhibition, % at 9.99 µM; hit rate 1.7% among 350,000; AID 651640; in the data active = CPE inhibition above about 20%, passing the limit was not always enough; inconclusive = no clear call, values can overlap the other calls; tested in BHK-21 cells
Ecoli rRNA inh: inhibitors of bacterial rRNA selective over humanized ribosomes; E. coli WT GFP vs humanized-ribosome RFP mutants, fluorescence, 24 h; hits give low values; DMSO median 0, no signal -100; GFP signal change (wild-type ribosome), % (concentration not given with the values); hit rate 1.6% among 350,000;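 active = significant combined selectivity score with lowered wild-type GFP, culture density cut under 30%, mutant RFP and density less affected; inactive = any of these conditions unmet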
CaV13 FRET inh: Primary screen for inhibitors of IQ motif and Ca2+-dependent inactivation inhibitor domain binding in CACNA1D, Förster resonance energy transfer in living cells, … | HEK cells, CFP/YFP FRET ICDI-IQ, plate reader, 10 min; percent FRET-ratio fall versus neutral wells | inhibition, % at 12.3 µM | hit rate 0.098% among 340,000 | AID 743397;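 active = mean replicate inhibition of at least 30% and at least 1% of replicates passing that level; inconclusive = only one of the two criteria is met; inactive = neither criterion is met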
GSIS activator: primary screen for activators of insulin secretion dependent on glucose, INS-1E cells, GLuc reporter luminescence. activation, % at 16.6 µM. INS-1E GLuc reporter insulin secretion, 2-3 h. hit rate 0.61% among 370,000;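 active = lowest replicate activation of at least 40%, so every replicate reaches that level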
Of the large screens only hits and unclear results are named; the others gave an inactive call.

O=S(=O)(NC1CCCCCCC1)OCC(Cl)(Cl)Cl	DENV2 CPE rescue 34 (no result: ERAP1 inh)
Nc1ccc2ccc3cccc[n+]3c2c1	CaV13 FRET inh active (no result: PGC1a acetyl inh)
CC(C)NC(=O)N1C[C@@H]2C(c3ccc(Br)cc3)[C@H](C1)N2C (stereo not given in full)	none (no result: PGC1a acetyl inh, ERAP1 inh, DENV2 CPE rescue, CaV13 FRET inh)
C/C(Cl)=C/CC1(CN2CCCC2=O)C(=O)NC(=O)NC1=O	none (no result: ERAP1 inh, DENV2 CPE rescue, Ecoli rRNA inh, GSIS activator)
CN(C(=O)Oc1cccc2ccccc12)C1C=CCC1 (stereo not given)	DENV2 CPE rescue 65 (no result: GSIS activator)
C[C@H]1O[C@@H](OC2CC[C@]3(C=O)[C@H]4CC[C@]5(C)[C@@H](C6=CC(=O)OC6)CC[C@]5(O)[C@@H]4CC[C@]3(O)C2)CC2OC(C)(C)OC21 (stereo not given in full)	none (no result: PGC1a acetyl inh)
COc1ccc2nc(-c3ccc(CN4CCC(n5c(=O)[nH]c6cc(Cl)ccc65)CC4)cc3)c(-c3ccccc3)nc2c1	none (no result: PGC1a acetyl inh, Ecoli rRNA inh)
CC(C)NC(=O)N1C[C@@H]2C(c3ccccc3)[C@H](C1)N2C (stereo not given in full)	none (no result: PGC1a acetyl inh, ERAP1 inh, DENV2 CPE rescue, CaV13 FRET inh)
N#Cc1cccc(-c2ccc([C@H]3[C@@H](CO)N4CCCCN(C(=O)Cc5ccccc5)C[C@H]34)cc2)c1	DENV2 CPE rescue 27 (no result: CaV13 FRET inh)
COc1ccc(CCN)cc1OC	none (no result: Ecoli rRNA inh, CaV13 FRET inh)
CC1(C)CN(S(=O)(=O)OCC(Cl)(Cl)Cl)C(=O)N1	none
COc1cc(O)c2c(c1)/C=C/C[C@H](O)[C@H](O)C(=O)CCC[C@H](C)OC2=O	Ecoli rRNA inh -25
CCOC(=O)c1cc2cc(OC)ccc2n1C1CCN(Cc2ccccc2)CC1	DENV2 CPE rescue 35 (no result: PGC1a acetyl inh)
CCN1CCC(NCC2CCCCC2)CC1	DENV2 CPE rescue 32
COC(=O)[C@@H]1[C@@H](CO)[C@@H]2Cn3c(ccc(-c4ccccc4F)c3=O)[C@H]1N2Cc1ccccc1	none (no result: PGC1a acetyl inh, CaV13 FRET inh)
O=C1NCN(c2ccccc2)C12CCN(C(c1nnnn1C1CCCCC1)C1CC1)CC2 (stereo not given)	none (no result: ERAP1 inh)
Cc1cc(OCC(=O)NCc2ccncc2)c2c3c(c(=O)oc2c1)CCC3	none
CC(=O)OCC12CC(OC(=O)CC(C)C)C(C)=CC1OC1C(O)C(OC(C)=O)C2(C)C12CO2 (stereo not given)	PGC1a acetyl inh 74
O=[N+]([O-])c1ccc(N2CCOCC2)c2c1no[n+]2[O-]	PGC1a acetyl inh 84, Ecoli rRNA inh -24 (no result: GSIS activator)
C/C=C/c1ccc([C@@H]2[C@H](CO)N3CCCCN(C(=O)Cc4ccncc4)C[C@@H]23)cc1	none (no result: CaV13 FRET inh)
CC1=NN(c2ccccc2)C(=O)/C1=C/c1c(O)[nH]c(=O)[nH]c1=O	PGC1a acetyl inh 49
O=C(O)C(Br)Br	DENV2 CPE rescue 70 (no result: PGC1a acetyl inh, CaV13 FRET inh)
CC/C=C/CC(=O)N[C@@H](c1ccccc1)[C@@H](O)C(=O)O[C@H]1C[C@@]2(O)[C@@H](OC(=O)c3ccccc3)C3[C@](C)(C(=O)[C@H](OC(C)=O)C(=C1C)C2(C)C)[C@@H](O)C[C@H]1OC[C@@]31OC(C)=O (stereo not given in full)	DENV2 CPE rescue 28 (no result: CaV13 FRET inh, GSIS activator)
Cc1cc(OCc2ccc([N+](=O)[O-])cc2)c2c3c(c(=O)oc2c1)CCCC3	DENV2 CPE rescue 151 (no result: PGC1a acetyl inh)
C[C@]12CC[C@H]3[C@@H](CC[C@]4(O)C[C@@H](O)CC[C@]34C=O)[C@@]1(O)CC[C@@H]2C1=CC(=O)OC1	PGC1a acetyl inh 96 (no result: Ecoli rRNA inh)
O=[N+]([O-])c1ccc(N2CCCCCC2)c2ncccc12	none
Cc1cc(OCC(=O)NC(Cc2ccc(Cl)cc2)C(=O)O)c2c3c(c(=O)oc2c1)CCCC3 (stereo not given)	ERAP1 inh 31 (no result: Ecoli rRNA inh, CaV13 FRET inh, GSIS activator)
C[C@H]1CCCC(=O)CCCCCc2cc(O)cc(O)c2C(=O)O1	none (no result: Ecoli rRNA inh, GSIS activator)
CC[N+](C)(CC)CCCCOc1ccc2c(c1)C(=O)c1cc(OCCCC[N+](C)(CC)CC)ccc1-2	ERAP1 inh 68, Ecoli rRNA inh -53
C[C@@H]1O[C@@H](O[C@H]2C[C@@H](O)[C@]3(CO)[C@H]4[C@H](O)C[C@]5(C)[C@@H](C6=CC(=O)OC6)CC[C@]5(O)[C@@H]4CC[C@]3(O)C2)[C@H](O)[C@H](O)[C@H]1O	PGC1a acetyl inh 83 (no result: ERAP1 inh, DENV2 CPE rescue, Ecoli rRNA inh, CaV13 FRET inh, GSIS activator)
CN1C2CCC1/C(=C/c1ccccn1)C(=O)/C2=C\c1ccccn1	PGC1a acetyl inh 78
COc1ccc(CCNC2CCCCC2)cc1	none (no result: PGC1a acetyl inh)
COC(=O)C1=C(C(=O)OC)C2OC1c1cc3ccccc3cc12	Ecoli rRNA inh -19, GSIS activator 118 (no result: PGC1a acetyl inh)
Cc1nc2ccccc2c(=O)n1/N=C/c1cc(Br)cc(Br)c1O	Ecoli rRNA inh -22 (no result: PGC1a acetyl inh)
Cc1ccccc1-n1c(/C=C/c2ccccn2)nc2ccccc2c1=O	none
COC(=O)[C@@H]1[C@@H](C(=O)OC)C2(c3ccccc3-c3ccccc32)N(c2ccc(Cl)cc2)N1C#N	PGC1a acetyl inh 77 (no result: DENV2 CPE rescue, CaV13 FRET inh)
C=CCN1[C@@H]2CN(CC(F)(F)F)C[C@H]1C2c1ccc(Br)cc1 (stereo not given in full)	none (no result: PGC1a acetyl inh, ERAP1 inh, DENV2 CPE rescue, CaV13 FRET inh)
CCCNC(=O)[C@@H]1[C@@H](CO)[C@@H]2Cn3c(cccc3=O)[C@@H]2N1CC	none (no result: CaV13 FRET inh)
O=[N+]([O-])c1ccc(N2CCCCCC2)c2nonc12	none (no result: PGC1a acetyl inh)
COC(=O)[C@@H]1[C@@H](CO)[C@@H]2Cn3c(ccc(C4=CCCCC4)c3=O)[C@H]1N2CC1CCCCC1	none (no result: CaV13 FRET inh)
O=[N+]([O-])c1ccc(N2CCOCC2)c2cccnc12	GSIS activator 75 (no result: PGC1a acetyl inh)
CC(C)(C)n1cc(C(=O)c2ccccc2)cc1-c1ccccc1	DENV2 CPE rescue 36 (no result: PGC1a acetyl inh)
COC(=O)[C@@H]1[C@@H](CO)[C@@H]2Cn3c(ccc(C4=CCCC4)c3=O)[C@H]1N2CC1CCCC1	none (no result: PGC1a acetyl inh, CaV13 FRET inh)
CNCCc1ccc(OC)c(OC)c1	DENV2 CPE rescue 51 (no result: Ecoli rRNA inh, CaV13 FRET inh)
O=C(Cc1cccnc1)N1CCCCN2[C@H](C1)[C@H](c1ccc(C#CC3(O)CCCC3)cc1)[C@@H]2CO	DENV2 CPE rescue 25 (no result: CaV13 FRET inh)
C[n+]1c(-c2ccccc2)c2cc(N)ccc2c2ccc(N)cc21	none (no result: Ecoli rRNA inh)
CCC(=O)N1[C@@H]2Cn3c(ccc(-c4ccc(F)cc4)c3=O)[C@H]1[C@@H](C(=O)OC)[C@@H]2CO	DENV2 CPE rescue inconclusive (no result: PGC1a acetyl inh, CaV13 FRET inh)
c1ccc(C2CC2)c(OCC2=NCCN2)c1	DENV2 CPE rescue 75 (no result: Ecoli rRNA inh, GSIS activator)
O=C(O)[C@H]1[C@H](CO)[C@H]2Cn3c(ccc(-c4ccncc4)c3=O)[C@@H]1N2C(=O)C1CC1	none (no result: PGC1a acetyl inh, ERAP1 inh, DENV2 CPE rescue, CaV13 FRET inh)
O=C(Cc1cccnc1)N1CCCCN2[C@@H](CO)[C@H](c3ccc(/C=C/c4ccccc4)cc3)[C@@H]2C1	none (no result: CaV13 FRET inh)
C/C=C/c1ccc(C2[C@@H]3CN(Cc4cocn4)C[C@H]2N3)cc1 (stereo not given in full)	none (no result: CaV13 FRET inh)

Screening data from PubChem BioAssay.
